We go through 25 compounds from PubChem BioAssay (NCI).

This is part of a sample that, as a whole, favours compounds with a hit. Of some 83,000 tested, about 20% had one in any assay.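 Method: cells in 96-well plates; compound added at one concentration; 48 h incubation; percent growth measured; values under 10 scored active.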 Calls of active or inactive are those of the source.

The subject of this assay is HL-60(TB) leukemia. As to the kind of experiment: NCI-60 one-dose screen, 48 h (100 = growth as untreated, 0 = no growth, -100 = all killed). Conditions: 10 µM unless noted.
`COc1ccc(/C=C2/C(=O)Nc3cc(Cl)c(-c4csc(N)n4)cc32)cc1`: the growth was 8.08% (active).
As to `CCOC(=O)C1=CCC(n2cc(F)c(=O)[nH]c2=O)O1` (stereo not given), the growth was 83.6% (inactive).
As for `CCOC(=O)n1cc(-c2nonc2-c2cn(C(=O)OCC)c3ccc(Br)cc23)c2ccccc21`, the growth is 93.9% (inactive).
For the compound `O=C1C2C(C(=O)N1CC[Se][Se]CCN1C(=O)C3C(C1=O)[C@H]1C=C[C@@H]3C1)[C@H]1C=C[C@@H]2C1` (stereo not given in full), the growth was -54.7% (active).
To `O=NN(CCCl)C(=O)Nc1ccc(NC(=O)N(CCCl)N=O)cc1` belongs 94.8% (inactive); to `CCCCCCOc1ccc(/C=N/NC(N)=S)cc1`, 8.79% (active); to `O=c1oc2ccc(F)cc2c(=O)n1-c1ccc(I)cc1F`, -42.8% (active).
`Cc1ccc(-c2nc(/C=N/Nc3cc(C)nc4ccc(Cl)cc34)c(C)o2)cc1`: the growth was -19.6% (active).
To `C=C(C)[C@@H]1CC[C@]2(C)[C@H](C(=O)C=C3[C@@H]4C[C@](C)(C(=O)N5CCN(C)CC5)CC[C@]4(C)CC[C@]32C)[C@@]1(C)CCC#N` belongs -22% [100 µM] (active); to `COc1cc(Cn2cc(F)c(=O)[nH]c2=O)cc(OC)c1`, 104% [50 µM] (inactive); to `COc1ccc2oc(=O)cc(C3c4ccc([nH]4)C(c4cc(=O)oc5ccc(OC)cc45)c4ccc([nH]4)C(c4cc(=O)oc5ccc(OC)cc45)c4ccc([nH]4)C(c4cc(=O)oc5ccc(OC)cc45)c4ccc3[nH]4)c2c1` (stereo not given), -14.5% (active).
For `COc1cccc2c(=O)c3c(sc12)c(NCCCN)nc1ccccc13`, the growth was 44.2% (inactive).
In the case of `N#Cc1ccc(C(=O)CSc2nccc(Nc3ccc(C(=O)O)cc3)n2)cc1` it was 99.5% (inactive); in that of `Cc1c2ccncc2c(C)c2c1c1cc(CO)ccc1n2C`, 19.2% (inactive); in that of `COc1cc(C2NC(c3ccc(Cl)cc3)C(C)/C(=N/NC(N)=S)C2C)cc(OC)c1OC` (stereo not given), 79.9% (inactive).
In the case of `COCc1cc2c(cc1Br)OCO2` it was 105% (inactive).
In the case of `O=C1C(Cl)=C(Nc2ccccc2)C(=O)C(Cl)=C1Nc1ccccc1` it was 122% (inactive); in that of `C/C(=C\CCc1ccsc1)CC/C=C(\C)CCCN1CCSCC1`, 67.7% (inactive).
Take `COc1ccc2c(c1)NC(=O)CN2c1nc(NC2CC2)nc2ccccc12`: the growth was -5.55% (active).
To `Cc1ccc([N+](=O)[O-])cc1Br` belongs 80.6% (inactive); to `CCN1CCN(c2cc(C)c3cc(NC(=O)c4ccc(OC)c(OC)c4)ccc3n2)CC1`, 1.42% (active).
As for `COc1cc(-c2nc3ccccc3o2)cc(CN2CCCCC2)c1O`, the growth is 11.9% (inactive).
In the case of `Clc1ccc(-c2nc(-c3cccs3)no2)cc1` it was 108% (inactive); in that of `O=C(Cc1csc2nc(-c3ccc(Cl)cc3)cn12)N/N=C/c1ccccc1O`, -3.5% (active); in that of `Nc1cc(N)c(N=Nc2ccc(S(=O)(=O)O)cc2)cc1N=Nc1ccc(-c2ccc(N=Nc3ccc(O)c(C(=O)O)c3)cc2)cc1`, 111% (inactive).
